# Among all 360,000 compounds or so, about 230 (0.064%) were called active. The full list was thinned out, with actives kept by preference. Unmarked numbers belong to inactive results. Cut-off read from the data, not from the text of the source: active = activity above about 50% (passing the limit was not always enough); inconclusive = no clear call, values can overlap the other calls.
# Test system: DNA topoisomerase I (Yersinia pestis CO92)
# Test: Yersinia pestis topoisomerase I inhibitors, primary screen, biochemical, cleavage product accumulation, plate reader, single point (AID 504884)
# Settings: Y. pestis Topo-I cleavage product accumulation, at 10 µM, hits give high values
row,Structure (SMILES),activity
1,Cc1cccn2c(CN(C)C3CCCc4ccccc43)c(C(=O)N3CCOCC3)nc12 (configuration not stated),42.2%
2,Cc1nnc(SCC(=O)NC(=O)NC2CCCC2)n1N,-5.78%
3,CC1CCN(S(=O)(=O)c2ccc(NC(=O)C3CC(=O)N(c4ccccc4)C3)cc2)CC1 (configuration not stated),71.3% (active)
4,CSc1ccc(S(=O)(=O)N2CCC(C(=O)NCCc3ccccc3)CC2)cc1,3.52%
5,CCN(CC)P(=O)(Oc1cccc(C)c1)N(CC)CC,2.59%
6,O=C(COc1ccc(F)cc1)N(CC1=CCS(=O)(=O)C1)c1ccccc1,3.66%
7,CN(C)/C=C(/C(=O)c1ccccc1Cl)S(C)(=O)=O,3.93%
8,O=S(=O)(Nc1ccc2[nH]ncc2c1)c1ccccc1Cl,5.56%
9,C=C1CCN([C@@H](Cc2ccccc2)C(=O)N2CCOCC2)S(=O)(=O)c2ccccc21,11.9%
10,CC=CCn1c(SCCCc2ccccc2)nc2c1c(=O)[nH]c(=O)n2C,14.6%
11,CCOc1nnc(C)c2c(C)n(-c3cccc(Cl)c3)nc12,0.181%
12,CCOc1ccc(NC(=O)CN(C)C(=O)Cn2c(=O)cnc3ccccc32)cc1OCC,1.46%
13,Cc1cc(Cl)c(S(=O)(=O)NCc2cccnc2)cc1OCC(N)=O,-1.35%
14,CCOC(=O)C1CCN(S(=O)(=O)c2ccc3c(c2)N(C)C(=O)CC(=O)N3C)CC1,-0.905%
15,COc1ccc(-n2nc(C(=O)NCC(=O)Nc3cccc(C)n3)c3ccccc3c2=O)cc1,15.2%
16,O=S(=O)(O)c1cc2onnc2c2ccccc12,-2.58%
17,CCN(CC)S(=O)(=O)c1ccc(N2CCOCC2)c(NC(=O)C(C)Oc2ccc(F)cc2)c1 (configuration not stated),18%
18,CCCCNC1(C#N)CCN(Cc2ccccc2)CC1,-6.77%
19,CC(=O)Nc1ccc(SC[C@H](Cc2ccccc2)N2CC[C@@H](C)CCC2=O)cc1,25.8%
20,CCCCNC(=O)c1ccccc1NC(=O)c1ccccc1N(C)S(C)(=O)=O,8.01%
21,O=c1c2ccccc2ncn1CCCCOc1ccccc1F,5.21%
22,CCC1(C)NC(=O)N(CC(=O)N2CCN(c3cccc(Cl)c3)CC2)C1=O (configuration not stated),2.38%
23,Cc1ccc(C)c(N(CC(=O)NCc2ccco2)C(=O)CCC(=O)Nc2ccccn2)c1,18.9%
24,CN(C(=O)CSc1nnc(C2CC2)n1C)C1CCCc2ccccc21 (configuration not stated),9.61%
25,O=S(=O)(Nc1ccc(Cl)cn1)c1cnc(Cl)c(Br)c1,2.02%

row,Structure (SMILES),activity
1,Cc1ccccc1-n1nnnc1SCCCC(=O)c1ccc(F)cc1,21.7%
2,O=S(=O)(c1ccc(-c2ccno2)s1)N1CCCCC1,0.748%
3,CC(C)(CNC(=O)CNC(=O)C1CCCCC1)N1CCOCC1,-0.69%
4,N#CC(C#N)=CN=c1ccn(Cc2ccc(Cl)cc2Cl)cc1,1.09%
5,c1ccc2cc(CCCc3cc4ccccc4cn3)ncc2c1,54.9% (active)
6,CN(C(=O)COC(=O)CCCc1c[nH]c2ccccc12)c1c(N)n(Cc2ccccc2)c(=O)[nH]c1=O,15%
7,COc1ccc(/C(=N\O)c2nccc3cc(OC)c(OC)cc23)cc1OC,6.19%
8,O=C1CSC(c2cccc(F)c2)N1c1ccccc1F (configuration not stated),-2.91%
9,CCOC(=O)c1cn(Cc2cccc(C)c2)nn1,-1.57%
10,COc1cc(C(=O)OCc2cc(=O)n3ccsc3n2)ccc1OC(C)C,1.94%
11,C[N+]1(CCNC(=O)/C=N/O)CCCCC1,3.78%
12,Cc1cccn2cc(-c3cccc(S(=O)(=O)N4CCCCC4)c3)nc12,23.2%
13,Cc1nc(-c2ccc(F)cc2)c(CC(=O)N(C)CC(=O)Nc2c(C)cccc2C)s1,0.373%
14,CCN(CC)S(=O)(=O)c1ccc(OC(C)C)c(N)c1,9.36%
15,COc1ccc(N=C2C=CC(=O)O2)cc1,1.67%
16,O=C(CC1C(=O)NCCN1C(=O)c1ccc([N+](=O)[O-])cc1)Nc1cccc(Cl)c1 (configuration not stated),-5.36%
17,CC(OC(=O)c1ccccc1OCc1ccc(Cl)cc1)C(N)=O (configuration not stated),4.36%
18,COc1ccc2c(c1)CCc1cn3ncc(C#N)c3nc1-2,5.21%
19,CN1CCN(S(=O)(=O)c2cccc(C(=O)Nc3sccc3C#N)c2)CC1,-7.33%
20,Cc1ccccc1-c1nc(CS(=O)(=O)CC(=O)N2CCc3ccccc3C2)c(C)o1,32.1%
21,O=C(CSc1nc2cc3c(cc2c(=O)n1CCC1=CCCCC1)OCO3)NCc1ccco1,-0.243%
22,Cc1ccc(S(=O)(=O)NCC(=O)N2CCOCCOCCOCCOCC2)cc1,5.8%
23,N/C(=N\OC(=O)CCn1cccc(C(F)(F)F)c1=O)c1ccc(OC(F)(F)F)cc1,0.341%
24,O=S(=O)(c1cccc2nonc12)N1CCN(c2cccc(Cl)c2)CC1,8.66%
25,COC(=O)[C@H]1C[C@H](OC(=O)NCc2ccccc2)[C@@]2(O)CN(S(=O)(=O)c3ccc(C)cc3)CC2[C@H]1C(=O)OC (some centres not stated),7.34%

row,Structure (SMILES),activity
1,CN(C)C(=O)CCc1ccc2c3c([nH]c2c1)[C@]1(C)[C@@H](C(=O)N2CCOCC2)C[C@H](CC(=O)NCCc2ccccn2)C(=O)N1CC3,4.43%
2,COc1ccc(CNCCCNCc2ccc(OC)c(OC)c2)cc1OC,2.69%
3,N#Cc1ccc(/C=C2\CCn3c2nc2cc(C(=O)O)ccc2c3=O)cc1,5.43%
4,O=C(NC1CCC(O)CC1)c1ccccc1OCc1ccc(F)cc1 (configuration not stated),1.15%
5,O=C(NC(c1ccc(Cl)cc1)P(=O)(Oc1ccccc1)Oc1ccccc1)OCc1ccccc1 (configuration not stated),-6.44%
6,C=CCn1c(SCc2ccccc2)nc2c1c(=O)[nH]c(=O)n2C,20.2%
7,CCCC(C)C(=O)OCC(=O)Nc1c(Br)cc(C)cc1Br (configuration not stated),0.888%
8,Cc1ccn(CC(=O)NC2CCCN(Cc3ccccc3F)C2)n1 (configuration not stated),-8.15%
9,CC(C)[C@H](NC(=O)OCc1ccccc1)C(=O)OCc1ccccc1,58.9% (active)
10,CCOC(=O)Cn1c(=O)n(Cc2ccc(OC)cc2)c(=O)c2cccnc21,9.56%
11,Cc1ccc(CCNC(=O)C2CCN(S(=O)(=O)N3CCCC3)CC2)cc1,0.896%
12,COC(=O)CN1C(=O)[C@H]2[C@@H](C3CC3)N3C(=O)CN(Cc4ccc(-c5ccccc5)cc4)C(=O)[C@@]3(Cc3ccccc3)[C@H]2C1=O,35.2%
13,Cc1cccc(OP(=O)(Oc2cccc(C)c2)OC(c2ccccc2)C(F)(F)F)c1 (configuration not stated),60.4% (active)
14,Cc1cccc(OP(=O)(Nc2c(C)n(C)n(-c3ccccc3)c2=O)Oc2cccc(C)c2)c1,25.5%
15,COc1ccc(CN(C)C(=O)CC(c2ccccc2)c2ccccc2)cc1,51.6% (active)
16,CC1(C)c2[nH]c3ccccc3c2C[C@H]2C(=O)N(N)CC(=O)N21,-8.39%
17,ClC1(Cl)CC1CSc1ncn[nH]1 (configuration not stated),4.63%
18,Fc1ccc2cnc(-c3ccccc3)cc2c1,5.85%
19,Cc1c(NC(=O)C(C)OC(=O)c2c3c(nc4ccccc24)CCC(C)C3)c(=O)n(-c2ccccc2)n1C (configuration not stated),3.41%
20,COc1cc(OC)cc(-c2cc3nc(C4CCN(C(=O)OC(C)(C)C)CC4)cc(=O)n3[nH]2)c1,2.04%
21,COc1ccccc1CNC(=O)CNC(=O)c1cn(-c2ccccc2OC)c(=O)c2ccccc12,2.16%
22,O=C(CN1CCC(NC(=O)C2CC2)CC1)Nc1ccccc1[N+](=O)[O-],2.07%
23,CC1CCCCC1NC(=O)c1cn(C)c2ccc(S(=O)(=O)N3CCOCC3)cc2c1=O (configuration not stated),-3.45%
24,CN(CC(=O)N1CCN(c2ccccc2)CC1)S(=O)(=O)c1cccs1,3.69%
25,COC(=O)[C@H](C)[C@H]1C[C@]1(C)[C@H](NC(=O)OCc1ccccc1)c1ccccc1,16.4%

row,Structure (SMILES),activity
1,CCOC(=O)C(C)Oc1cccc2c(=O)n(CC(=O)N3CCc4ccccc43)ccc12 (configuration not stated),-0.583%
2,CCc1ccccc1NC(=O)/C(=C/c1ccccc1)c1ccccc1,58.2% (active)
3,Cc1cc(OCC(=O)NCC(O)c2ccccc2)c2c(C)c(C)c(=O)oc2c1 (configuration not stated),-1%
4,O=C(NCc1ccccc1)C(c1ccccc1)N(C(=O)c1csnn1)c1ccc(F)cc1 (configuration not stated),26.7%
5,Cc1cnc(C(=O)OCc2c(C)cc(C(C)(C)C)cc2C)cn1,33.4%
6,CCC(CC)c1nnc(NS(=O)(=O)Cc2ccccc2)s1,-2.39%
7,CCC(CC)C(=O)Nc1c2c(nn1-c1ccc(C)cc1)CS(=O)(=O)C2,-1.49%
8,CCN1CCc2nc(NC(=O)c3cc(F)c(F)cc3Cl)sc2C1,6.77%
9,CC1CCc2sc(C(=O)NCC(c3ccco3)N3CCCCC3)cc2C1 (configuration not stated),-2.82%
10,Cc1cccc(OC(=O)c2sc3ncn(C)c(=O)c3c2C)c1,-1.35%
11,O=C(O)c1cc(S(=O)(=O)NC2CCCc3ccccc32)ccc1O (configuration not stated),-3.28%
12,Fc1ccc(Br)cc1/C=N/n1cnnc1,1.69%
13,c1cc2c(cc1C1OCC3C(c4ccc5c(c4)OCO5)OCC13)OCO2 (configuration not stated),21.1%
14,COc1ccc(CN2CCN(C(=O)c3cc(C4CC4)nn3-c3ccccc3)CC2)cc1F,29.4%
15,CN1C(C)(C)CC(NC(=O)CCC(=O)NC2CC(C)(C)N(C)C(C)(C)C2)CC1(C)C,-3.64%
16,Cc1ccc(OCC(=O)Nc2ccccc2C(=O)NC2CC2)cc1,-5.78%
17,COc1ccc(OC)c(CN2CCN(C(=O)CNC(=O)c3cc(C)cc(C)c3)CC2)c1,9.4%
18,CC1(c2ccc3ccccc3c2)NC(=O)NC1=O (configuration not stated),0.131%
19,COc1cc(C(=O)OCCCN2CCOCC2)cc(OC)c1OC,-0.169%
20,CCCCn1c(N)c(N(CCOC)C(=O)COc2c(C)cccc2C)c(=O)[nH]c1=O,-2.82%
21,CC(C(=O)NC1CCCCC1)N1C(=O)c2cccc3cccc1c23 (configuration not stated),10.7%
22,CN(C)C(CNC(=O)c1ccc(S(=O)(=O)NCc2ccco2)cc1)c1ccccc1 (configuration not stated),2.31%

# Source: PubChem BioAssay AID504884 (Broad Institute, 2011)
